E-sel TNF inh – blocks E-selectin expression induced by TNF alpha | HUVEC TNFa-induced E-selectin immunofluorescence, high content | inhibition, % at 2 µM | hit rate 0.71% among 120,000;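 active = inhibition above the batch mean plus 3 SD, and confirmed as a hit on visual image review, cut at about 43% in these data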
CYP2C19 inhib – inhibitors of human CYP2C19. P33261. CYP2C19 Supersomes, luciferin-H EGE luminescence, 30 min. inhibition, % at 5 µM. hit rate 21% among 96,000;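 active = CYP2C19 inhibition above a set limit at 5 µM in the primary screen, cut at about 50% in these data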
Target sequence (P33261 whole entry, looked up): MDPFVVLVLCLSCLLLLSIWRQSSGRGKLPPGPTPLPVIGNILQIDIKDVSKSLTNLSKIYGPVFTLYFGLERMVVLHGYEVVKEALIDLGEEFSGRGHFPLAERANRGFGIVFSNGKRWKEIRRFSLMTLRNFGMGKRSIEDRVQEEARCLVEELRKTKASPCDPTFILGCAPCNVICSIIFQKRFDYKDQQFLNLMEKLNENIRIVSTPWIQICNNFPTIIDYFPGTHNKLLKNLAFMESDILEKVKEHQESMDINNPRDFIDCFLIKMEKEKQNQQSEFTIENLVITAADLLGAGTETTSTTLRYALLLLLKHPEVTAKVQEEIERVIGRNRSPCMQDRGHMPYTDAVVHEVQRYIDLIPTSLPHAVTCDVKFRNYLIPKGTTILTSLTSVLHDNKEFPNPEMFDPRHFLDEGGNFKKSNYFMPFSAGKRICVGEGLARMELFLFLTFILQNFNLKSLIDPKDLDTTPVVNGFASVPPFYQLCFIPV
CYP2C19 act – activators of human cytochrome P450 2C19; P33261; recombinant CYP2C19, luciferin-H EGE luminescence; stronger effect = higher value; 0 = fully inhibited enzyme, 1 = untreated enzyme; activation factor at 5 µM; 96,000 tested, under 10 active; AID 1025;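 active = activation factor of at least 2 at 5 µM in the primary screen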
F-actin modifier – cytoskeleton assembly modification; HUVEC TNFa F-actin phalloidin imaging, high content; inhibition, % at 2 µM; hit rate 0.18% among 91,000; AID 836;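 active = inhibition above the batch mean plus 3 SD and confirmed as a hit by visual image inspection, cut at about 30% in these data, passing the limit was not always enough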
CYP2C9 act – activators of human CYP2C9; P11712; hit rate 1.4% among 96,000; activation factor at 5 µM; recombinant CYP2C9, luciferin-H conversion, luminescence; stronger effect = higher value; factor 1 = untreated enzyme, 0 = blocked;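 active = activation factor of 2 or more for CYP2C9 at a 5 µM dose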
CYP2C9 inhib – inhibitors of human CYP2C9; hit rate 20% among 96,000; inhibition, % at 5 µM; CYP2C9 Supersomes, luciferin-H conversion, luminescence; AID 777;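 active = blocking of liver enzyme CYP2C9 beyond about 50% at 5 µM, limit read from the data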
Large screens that a line does not name were inactive. An excerpt weighted towards active compounds, which were near 22% of everything screened.

Cc1ccc(CSc2nc3sc(C)c(C)c3c(=O)n2Cc2ccco2)cc1	none
CCOc1ccccc1NC(=O)c1ccccc1-c1nc(-c2ccccc2OC)no1	CYP2C9 inhib 63.0
Clc1cc2c(c(Cn3cnc4ccccc43)c1)OCOC2	none (no result: CYP2C19 inhib, CYP2C19 act, F-actin modifier, CYP2C9 act, CYP2C9 inhib)
CCOC(=O)C1=c2s/c(=C\c3cccnc3)c(=O)n2C(N)=C(C(=O)OC)C1c1cccnc1 (stereo not drawn)	CYP2C19 inhib 90, CYP2C9 inhib 88
CC(=O)OC(C(=O)NCc1ccc2c(c1)OCO2)c1ccccc1Cl (stereo not drawn)	CYP2C19 inhib 93, CYP2C9 inhib 54
CC1(C)CC(=O)c2cn3nc(C(F)(F)F)nc3nc2C1	CYP2C19 inhib 56
Cc1cc(S(=O)(=O)NC2CCCC2)ccc1F	none
Cc1c(C)n(C(=O)CSc2nc3ccccc3[nH]2)c2ccccc12	CYP2C19 inhib 95, CYP2C9 inhib 94
COCCN1Cc2cccc(C(=O)N3CCN(c4cc(C)ccc4C)CC3)c2C1=O	CYP2C19 inhib 75, CYP2C9 inhib 71
CN1C(=O)N(C)C2C1N(C)S(=O)(=O)N2C (stereo not drawn)	none
Cc1c(Cl)cccc1NC(=S)NNc1ncc(C(F)(F)F)cc1Cl	CYP2C19 inhib 90.7, CYP2C9 act 2.2
COc1cccc(-c2nc(NC(C)C)c3ccccc3n2)c1O	none
O=C(CC1SCCNC1=O)Nc1cc(Cl)cc(Cl)c1 (stereo not drawn)	none
COc1ccc(C2C(C(=O)OCC(=O)NC(C)(C)C)CCC(=O)N2c2ccc(C)cc2)cc1OC (stereo not drawn)	none
Cc1ccc(S(=O)(=O)N2CC=C(C(=O)NCc3ccc(F)cc3)CC2)cc1	none (no result: CYP2C19 inhib, CYP2C19 act, F-actin modifier, CYP2C9 act, CYP2C9 inhib)
O=C(c1cccc(S(=O)(=O)N2CCCC2)c1)N1CCN(c2ccccc2)CC1	CYP2C19 inhib 67
Cc1ccc(CNC(=O)Nc2ccccc2)cc1	CYP2C19 inhib 91.5 (no result: E-sel TNF inh)
CCOC(=O)c1ccccc1NC(=O)Cc1sc(-c2cccnc2)nc1-c1ccc(C)cc1	none (no result: CYP2C19 inhib, CYP2C19 act, F-actin modifier, CYP2C9 act, CYP2C9 inhib)
CCC1(C)Cc2c(sc3nc(NC)n(C)c(=O)c23)CO1 (stereo not drawn)	CYP2C19 inhib 55.8 (no result: F-actin modifier)
O=C(Nc1ccc(F)cc1F)c1cc2n(n1)C(C(F)(F)F)C1CCCCC1N2 (stereo not drawn)	none
COCCCn1c(SCC(=O)N2CC(=O)Nc3ccccc32)nnc1-c1ccoc1C	none
c1ccc(SCc2nc3ccccc3[nH]2)cc1	CYP2C19 inhib 90
COCc1c(C(=O)OC/C(O)=C(\C#N)c2nc3ccccc3[nH]2)oc2ccccc12	none (no result: CYP2C19 inhib, CYP2C19 act, F-actin modifier, CYP2C9 act, CYP2C9 inhib)
CC(=O)Nc1ccc(C(=O)N/N=C/c2ccccc2OC(=O)c2ccc(Cl)cc2)cc1	CYP2C9 inhib 60
CCOC(=O)c1cc(C)n(CCc2ccccc2)c1C	none
COc1ccc(NC(=O)CSc2nc3c(c(=O)[nH]2)CCC3)cc1OC	none
CC(=O)Nc1cc(C(=O)N2CCN(C)CC2)ccc1S(=O)(=O)c1ccc(C)cc1	none
O=C1CCC2c3ccc4ccccc4c3CCN12 (stereo not drawn)	none (no result: CYP2C19 inhib, CYP2C19 act, CYP2C9 act, CYP2C9 inhib)
Cc1[nH]nc2c1C(c1ccc(-c3ccccc3C#N)o1)C(C#N)=C(N)O2 (stereo not drawn)	CYP2C19 inhib 68, CYP2C9 inhib 93 (no result: E-sel TNF inh)
O=C(Cn1c(=O)sc2ccccc21)Nc1ccc(S(=O)(=O)N2CCCC2)cc1	CYP2C19 inhib 80, CYP2C9 inhib 98 (no result: E-sel TNF inh)
N#C/C(=C(/O)COC(=O)CCCNC(=O)c1ccc(Cl)cc1)c1nc2ccccc2[nH]1	CYP2C19 inhib 52, CYP2C9 inhib 76
CCc1ccc(CCC(=O)Nc2ccccc2C(=O)O)o1	CYP2C9 inhib 52
N#Cc1cc2c(nc1SC1CC(=O)N(c3ccccc3)C1=O)CCC2 (stereo not drawn)	none (no result: CYP2C19 inhib, CYP2C19 act, F-actin modifier, CYP2C9 act, CYP2C9 inhib)
CC(C)C(c1nnnn1C1CCCC1)N1CCN(C(=O)c2ccco2)CC1 (stereo not drawn)	CYP2C9 inhib 50
O=[N+]([O-])c1ccc(NC(=S)N/C(=N/CS(=O)(=O)c2ccccc2)c2ccccc2)cc1	CYP2C9 inhib 58
O=C(CSCC(=O)N1CCCCC1)Nc1nc(-c2ccc(Cl)s2)cs1	CYP2C19 inhib 58 (no result: E-sel TNF inh)
COc1cccc(C(=O)c2sc(NC(C)C)nc2N)c1	none (no result: CYP2C19 inhib, CYP2C19 act, F-actin modifier, CYP2C9 act, CYP2C9 inhib)
Cc1[nH]nc2c1C(c1ccc(-c3ccc(Cl)cc3)o1)C(C#N)=C(N)O2 (stereo not drawn)	none (no result: CYP2C19 inhib, CYP2C19 act, F-actin modifier, CYP2C9 act, CYP2C9 inhib)
CCOC(=O)c1ccc(CC2S/C(=C(\C#N)C(C)=O)NC2=O)cc1 (stereo not drawn)	CYP2C9 inhib 62
CCc1nc(N2CCOCC2)c(C#N)c2c1CCCC2	CYP2C19 inhib 78
N#CC1=C(N)Oc2n[nH]c(-c3ccc(F)cc3)c2C1c1ccncc1 (stereo not drawn)	CYP2C9 inhib 69.0 (no result: F-actin modifier)
Cc1cc2c(c(C)nn2-c2ccccc2)c(=O)o1	CYP2C19 inhib 56.1
Cc1cc(NC(=O)CSc2nc3ccccc3n2CC(=O)N2CCC(C)CC2)no1	none (no result: CYP2C19 inhib, CYP2C19 act, CYP2C9 act, CYP2C9 inhib)
COc1ccc(OCC(=O)N2CCN(C(=O)c3ccco3)CC2)cc1	none
CCCCC(=O)NC1=C(C(=O)OC)SCC1	none (no result: CYP2C19 inhib, CYP2C19 act, F-actin modifier, CYP2C9 act, CYP2C9 inhib)
O=C1CCc2cc(S(=O)(=O)N3CCC(C(=O)NCc4ccccn4)CC3)ccc2N1	none (no result: F-actin modifier)
CCCCNC(=S)N1CCn2cccc2C1c1ccc(F)cc1 (stereo not drawn)	none (no result: CYP2C19 inhib, CYP2C19 act, F-actin modifier, CYP2C9 act, CYP2C9 inhib)
COc1ccc(NC(=O)Nc2nnc(C(C)C)s2)cc1	none
CCOC(=O)c1cc2sccc2n1CC(=O)OC(C)C	CYP2C19 inhib 97, CYP2C9 inhib 88
CCOC(=O)C1CCCN(C(=O)C2CCC(CNS(=O)(=O)c3ccc(NC(C)=O)cc3)CC2)C1 (stereo not drawn)	none (no result: E-sel TNF inh, F-actin modifier)
Cc1ccc(S(=O)(=O)N2CCCC(C(=O)NCC3COCCO3)C2)cc1 (stereo not drawn)	none

Screens (PubChem BioAssay)
